Assay outcomes (PubChem)
DRD3 antagonist = D3 dopamine receptor (human) antagonism. D3R cells, DiscoveRx beta-arrestin luminescence, antagonist mode; active compounds read low. max response, negative = inhibition, %. 360,000 tested, 2.5% active. AID 652054; in the data active = max response below about -50%; inconclusive = no clear call, values can overlap the other calls; note: % is set by controls: 0 for no effect and ±100 for the full control effect
Target sequence (P35462 whole entry, looked up): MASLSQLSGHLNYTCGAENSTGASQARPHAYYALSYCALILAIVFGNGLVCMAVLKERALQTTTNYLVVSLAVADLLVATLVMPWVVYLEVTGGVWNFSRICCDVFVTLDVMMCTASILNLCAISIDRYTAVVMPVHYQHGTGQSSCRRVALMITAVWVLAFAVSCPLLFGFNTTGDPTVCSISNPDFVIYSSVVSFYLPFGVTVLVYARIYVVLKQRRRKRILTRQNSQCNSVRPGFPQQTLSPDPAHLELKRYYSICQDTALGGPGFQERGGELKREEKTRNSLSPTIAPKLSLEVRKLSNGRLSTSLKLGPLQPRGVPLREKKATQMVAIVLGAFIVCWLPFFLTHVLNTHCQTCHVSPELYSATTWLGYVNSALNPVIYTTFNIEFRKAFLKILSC
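Cells expressing the human receptor were seeded at 1500 cells/well, incubated overnight at 37 degrees C in 5% CO2, then exposed to library compounds with dopamine controls for 90 minutes at 37 degrees C before luminescent detection.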
KB-V1 cytotox = KB-V1 MDR subline cytotoxicity; AID 1347076; Potency, µM (doses to about 46.1 µM), hits mostly cytotoxic; 400,000 tested, 3.4% active; KB-V1 MDR cells viability, CellTiter-Glo, 72 h; note: potency is the fitted concentration of half-maximal effect; % is set by controls: 0 for no effect and ±100 for the full control effect; nearly all actives have a fitted effect of over 60% in size
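qHTS viability screen in drug-selected KB-V1 MDR cells: 72 h compound treatment at 37 degrees C, ATP luminescence end point.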
SW480 rereplic = induces DNA re-replication in SW480 colon adenocarcinoma cells; Potency, µM (highest dose often 46.1 µM), for inactives: top-dose re-replication activation, most hits filed as activators; AID 624297; 340,000 tested, 1.8% active; SW480 DNA re-replication, Hoechst DNA content imaging, 48 h; note: potency is the fitted concentration of half-maximal effect; % of control where 0% means no effect; nearly all actives have a fitted effect of over 55% in size
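First, 250 cells per well were seeded. Next, compound or vehicle (23 nL) was pinned in, plates sat 48 hr at 37 C. Finally Hoechst was added for 40 min before fluorescence scanning.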
D3 ag = agonists of human D3 dopamine receptor; AID 652048; 410,000 tested, 0.58% active; D3R DiscoveRx beta-arrestin cells, luminescence, 90 min; P35462; max activation, %; in the data active = max activation above about 30%; note: 0% is about no effect
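Agonist mode: compounds and dopamine controls were applied to plated cells for 90 min at 37 degrees C after an overnight attachment at 1500 cells/well. Luminescent read-out followed 30 - 60 minutes at room temperature with DiscoveRx detection reagent.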
MCF10A rerep = DNA re-replication induction in MCF 10a cells. MCF 10A DNA re-replication, Hoechst nuclear intensity, 48 h. Potency, µM (titrated, usually from 46.1 µM), for inactives: at the highest dose activity, positive = re-replication, actives largely listed as activators. 350,000 tested, 2.9% active; note: potency is the fitted concentration of half-maximal effect; % of control where 0% means no effect; nearly all actives have a fitted effect of over 50% in size
KB-3-1 tox = KB-3-1 parental cell cytotoxicity | KB-3-1 viability, CellTiter-Glo ATP luminescence, 72 h | Potency, µM (titrated, usually from 46.1 µM), usual class: cytotoxic | 400,000 tested, 1.4% active; note: potency is the fitted concentration of half-maximal effect; % is set by controls: 0 for no effect and ±100 for the full control effect; nearly all actives have a fitted effect of over 60% in size
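Cytotoxicity measured as CellTiter-Glo luminescence after 72 h at 37 C. Compound titrations were pinned onto drug-naive KB-3-1 parental adenocarcinoma cells grown in DMEM with 10% FBS, and normalized data fitted to concentration-response curves.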
The depositor's hits bear a star; i = inactive; u = inconclusive; x = no result shown; [ ] = dose if it differs, or a comment. Rows were chosen to be rich in hits. Some 8.9% of all compounds tested hit in one or more screens of this group. Unless noted, calls come from the whole dose curve; as a rule, active = well fitted curve in the direction sought with a large enough effect; inconclusive = small, poorly fitted or top-dose-only effect, or another doubt; inactive = no such curve, though single readings can be large; an effect the other way counts as inactive or inconclusive.

SMILES | DRD3 antagonist | KB-V1 cytotox | SW480 rereplic | D3 ag | MCF10A rerep | KB-3-1 tox
COc1ccccc1N1CCN(CCCN2C(=O)C3CCCN3C2=O)CC1 (stereo not drawn) | -82.9* | i | -13.7% | -12.7 | 12.9% | i
NNC(=O)c1sccc1OCc1ccc(F)cc1 | 3.7 | u | -8.4% | 0.2 | -8.9% | i
Oc1[nH]c2ccccc2c1C=Nc1ccc2c(c1)OCCO2 | 0.0 | 16.4µM* | -6.4% | 1.8 | u | i
COc1ccc(NC(=O)c2nnn(Cc3cccc(F)c3)c2N)c(OC)c1 | 6.6 | i | 6.8% | 1.5 | u | 6.51µM*
Cc1ccc(Cl)cc1-n1ncc2c(Nc3ccc4c(c3)OCCO4)ncnc21 | x | i | x | -4.8 | x | i
O=c1c2sccc2n(Cc2cc(=O)n3ccccc3n2)c(=O)n1-c1cccc(C(F)(F)F)c1 | x | x | x | 5.0 | x | x
O=C(Cn1c(=O)c(C(F)(F)F)nc2ccccc21)Nc1ccc(Br)cc1F | x | i | x | 8.4 | x | i
CCN(CC(=O)Nc1c(F)cccc1F)C(=O)C1CCN(S(=O)(=O)c2ccccc2C(=O)OC)CC1 | 3.4 | i | -14.7% | -0.4 | 4.4% | i
CCCCn1nnnc1C(c1cc2ccccc2o1)N1CCN(c2c(C)cccc2C)CC1 (stereo not drawn) | 0.0 | i | x | 7.8 | x | u
Cc1cccc(-n2c(C)cc(/C=C3\NC(=O)NC3=O)c2C)c1 | 3.1 | u | u | -3.4 | 16.4µM* | i
O=S(=O)(N(Cc1ccccc1)[C@@H](CO)Cc1ccccc1)N(Cc1ccccc1)[C@@H](CO)Cc1ccccc1 | 75.4 | u | -9.2% | 84.5* | u | u
CC(C)Cn1c(N)c(C(=O)COC(=O)c2ccc(Cl)cc2)c(=O)n(C)c1=O | 6.3 | i | 1.1% | 13.6 | -30.3% | i
O=C(Nc1ccc(Cl)cc1)N1CCC(c2nc(-c3cccs3)no2)CC1 | -23.3 | i | u | -14.5 | u | i
CCCN(CCC)CCCNC(=O)C1CCC(CNS(=O)(=O)c2ccc(NC(C)=O)cc2)CC1 (stereo not drawn) | x | u | x | 5.7 | x | i
COc1ccc(C2=C(C#N)C(=O)OC2)cc1 | -55.9* | i | 2.1% | 0.5 | 12.1% | i
CC1CCN(C(=O)C(C)OC(=O)c2ccc(S(C)(=O)=O)c([N+](=O)[O-])c2)CC1 (stereo not drawn) | x | i | x | x | x | u
Cc1ccc(-c2noc(-c3nnn(CC(=O)Nc4ccc(C)c(Cl)c4)c3N)n2)cc1 | x | x | x | 8.5 | x | x
CC1CN(c2nc3c(c(=O)n(Cc4ccc(Cl)cc4)c(=O)n3C)n2C)CC(C)O1 (stereo not drawn) | -17.7 | 23.1µM* | -4.9% | -3.4 | 20.5% | u
O=C(Nc1ccc2c(c1)OCCO2)c1ccc(Br)s1 | -4.1 | 13µM* | 107.0% | -4.5 | u | 18.4µM*
CCc1nc2c(OCc3ccc(F)cc3)cccn2c1N(C)C(=O)c1ccco1 | -10.5 | i | x | -16.1 | x | i
OCCNc1nc(Nc2ccc(O)cc2)nc2ccccc12 | 0.5 | i | 10.6% | 0.0 | 4.9% | i
CCN(CC)S(=O)(=O)c1ccc2c(c1)C(=NO)c1cc(S(=O)(=O)N(CC)CC)ccc1-2 | -79.7* | 11.6µM* | u | -11.5 | 8.2µM* | 6.51µM*
Cc1ccc(-c2nc3ccccn3c2C=O)cc1 | -13.8 | u | -5.0% | -5.6 | -7.5% | i
COc1ccc(C2CC(c3ccccc3OC(C)=O)=NN2C(=O)/C=C/c2ccccc2)cc1OC (stereo not drawn) | 15.2 | u | -0.6% | 2.1 | 12.0% | u
CCCN(CC(=O)Nc1ccccc1C)C(=O)COc1c(C)cccc1C | 4.7 | i | 3.1% | 0.2 | -2.6% | i
SMILES | DRD3 antagonist | KB-V1 cytotox | SW480 rereplic | D3 ag | MCF10A rerep | KB-3-1 tox
Cc1ccc(C)c(NC(=O)c2cccc(Oc3ccc([N+](=O)[O-])cc3Cl)c2)c1 | 11.9 | i | 22.0% | 1.4 | 5.7% | i
CC(=O)Nc1ccc(CN2CCN(C3CCCC3)C(CCO)C2)cc1 (stereo not drawn) | -15.3 | i | 4.1% | -19.7 | 2.59µM* | i
O=C(OCc1ccccc1)c1ccc(NCc2cc(O)ccc2O)cc1 | -67.7* | 2.59µM* | u | -8.2 | u | 3.66µM*
C[N+]1(CC(=O)c2ccc(F)cc2)CCc2ccccc2C1 (stereo not drawn) | x | i | x | x | x | i
O=[N+]([O-])c1ccc(N2CCCC2)cc1NC1CC1 | 13.1 | 20.6µM* | 9.2% | -11.5 | u | i
CN(C)CC1CCC/C(=C\c2ccc(OC(=O)/C=C/c3ccccc3)cc2)C1=O (stereo not drawn) | -12.8 | u | u | -10.7 | 4.0% | u
CC1CCCCC1NC(=O)CN1CCN(S(=O)(=O)c2ccc(Br)s2)CC1 (stereo not drawn) | 17.5 | 9.2µM* | 1.4% | 10.8 | 2.1% | u
CSc1ccc(-c2nc(CSCC(=O)N3CCOCC3)c(C)o2)cc1 | 10.7 | 5.17µM* | -0.6% | -1.7 | 1.3% | u
CCN1CCN(c2ncnc3c2c(-c2ccccc2)cn3-c2ccc(F)cc2)CC1 | -55.4* | i | -5.7% | -20.5 | 1.0% | i
CCc1cc(=O)n2[nH]c(C)c(-c3ccccc3OC)c2n1 | -22.7 | u | -3.5% | -6.0 | -2.0% | i
C[C@@H](O)[C@H]1C(=O)N2C(C(=O)O)=C(S[C@@H]3CN[C@H](CNS(N)(=O)=O)C3)[C@H](C)[C@H]12 | x | x | -1.0% | 3.9 | 8.7% | x
COc1cc2nc(N3CCCN(C)CC3)nc(Nc3ccncc3)c2cc1OC | x | i | x | x | x | 13µM*
Cc1cccc(-n2ncc3c(NCc4ccco4)ncnc32)c1 | -26.0 | i | u | -8.8 | 16.4µM* | u
COc1ccccc1NC(=O)C1=C(C)Nc2nc(SCc3ccccc3)nn2C1c1cccnc1 (stereo not drawn) | x | i | x | -7.0 | x | i
CCOC(=O)c1cc2nc(Nc3ccc(OC)cc3)sc2s1 | -2.2 | i | u | -3.6 | 4.61µM* | i
Cc1cccc(Nc2nc(-c3ccccc3)c3cc(C)ccc3n2)c1 | x | x | x | 1.1 | x | x
CN1C(=O)/C(=C2/C=Cc3ccccc3N2CCCS(=O)(=O)O)SC1=S | -124.6* | i | -5.3% | -25.4 | -7.5% | i
Cc1cccc(Nc2nc(-c3cccs3)cs2)n1 | -0.2 | i | -2.7%[9.22 µM] | -9.5 | 27.9% | i
COc1ccc2oc(=O)cc(-c3cc4cccc(OC)c4o3)c2c1 | 5.0 | i | 1.4% | 0.9 | -3.2% | i
Cc1cc2[nH]c3c(c[n+](C)c4ccccc34)c2cc1C | -11.8 | i | u | -18.4 | u | u
